Assay results from PubChem BioAssay (EPA / NIEHS).
Inconclusive results are not listed. The source made the active and inactive calls. How the source made its calls, unless noted: active means hit-call score of the fitted dose curve at least 0.9, where 1 is the maximum; inactive means score below 0.9.

Legend:
[1] = CCTE_Mundy_HCI_Cortical_Synap_Neur_Matur_NeuriteSpotCountPerNeuriteLength: CCTE's Synaptogenesis and Neurite Maturation Assay in rat cortical cells for Neurite Spot Count per Neurite Length, Mundy Lab (AID 2284210)
Outline: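 Rat primary cortical cultures, glia arrested with AraC at DIV 5, were dosed with media change at DIV 7 and fixed at DIV 12. Synaptophysin puncta per MAP2-labelled neurite length were quantified by high-content imaging versus DMSO.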

[2] = CCTE_Mundy_HCI_Cortical_Synap_Neur_Matur_NeuriteLength: CCTE's Synaptogenesis and Neurite Maturation Assay in rat cortical cells for Neurite Length, Mundy Lab (AID 2284214)
Outline: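 Rat primary cortical cultures, AraC added DIV 5, dosed DIV 7 through DIV 12 […]. Fixed, MAP2/synaptophysin immunostained with Hoechst; neurite length by high-content imaging, fitted in positive direction versus DMSO.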

[3] = CCTE_Mundy_HCI_Cortical_Synap_Neur_Matur_NeuriteSpotCountPerNeuron: CCTE's Synaptogenesis and Neurite Maturation Assay in rat cortical cells for Neurite Spot Count per Neuron Count, Mundy Lab (AID 2284215)
Outline: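 Rat primary cortical cultures given AraC at DIV 5, dosed from DIV 7 to DIV 12 with media change. Fixed, stained for MAP2, synaptophysin and Hoechst; neurite-associated synaptophysin puncta per neuron quantified by high-content imaging versus DMSO.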

[4] = CCTE_Mundy_HCI_Cortical_Synap_Neur_Matur_SynapseCount: CCTE's Synaptogenesis and Neurite Maturation Assay in rat cortical cells for Synapse Count, Mundy Lab (AID 2284218)
Outline: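 Rat primary cortical cultures, AraC at DIV 5, chemical dosing DIV 7 to DIV 12 (288.33 h). Fixed cells stained for MAP2, synaptophysin and Hoechst; synapses per neuron counted by high-content imaging, loss of signal versus DMSO.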

[5] = CCTE_Mundy_HCI_Cortical_Synap_Neur_Matur_CellBodySpotCount: CCTE's Synaptogenesis and Neurite Maturation Assay in rat cortical cells for Cell Body Spot Count, Mundy Lab (AID 2284223)
Outline: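 Primary rat cortical cultures, AraC added at DIV 5; dosed DIV 7 through DIV 12 […]. Fixed, stained for MAP2 and synaptophysin with Hoechst; cell body-associated synaptophysin puncta per neuron counted by high-content imaging, loss vs DMSO.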

[6] = CCTE_Mundy_HCI_Cortical_NOG_NeuronCount: CCTE's Neurite Outgrowth Assay in rat cortical cells for Neuron Count, Mundy Lab (AID 2284236; active means hit-call score of the fitted dose curve at least 0.9, where 1 is the maximum;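 further: neurons counted by imaging betaIII-tubulin and Hoechst stained cortical cells; cells exposed to compound for about 48 hours before fixation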)
Outline: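 Read-out: neuron number by high-content imaging of betaIII-tubulin (Alexa Fluor-488) and Hoechst-labelled rat primary cortical cells.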

[7] = CCTE_Mundy_HCI_Cortical_Synap_Neur_Matur_NeuronCount: CCTE's Synaptogenesis and Neurite Maturation Assay in rat cortical cells for Neuron Count, Mundy Lab (AID 2284242; active means hit-call score of the fitted dose curve at least 0.9, where 1 is the maximum)
Outline: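 Rat primary cortical cells, AraC added at DIV 5, dosed with media change from DIV 7 to DIV 12. Fixed, Hoechst-stained and immunolabelled for MAP2 and synaptophysin; neuron number counted by high-content imaging, loss fitted versus DMSO.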

[8] = IUF_NPC2c_oligodendrocyte_migration_120hr: Leibniz Research Institute for Environmental Medicine (IUF) 120-hour Neural Progenitor Cell Migration Assay for Oligodendrocyte Migration (NPC2c) (AID 2284297);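 further: O4-positive oligodendrocyte migration distance divided by radial glia migration distance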
Outline: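 Human fetal neural progenitor spheres (0.3 mm) are plated on poly-D-lysine/laminin in N2 differentiation medium and exposed for 120 h, with half-medium renewal at day 3. Oligodendrocyte (O4+) migration distance comes from ICC imaging, normalised to radial glia migration.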

[9] = IUF_NPC2a_radial_glia_migration_120hr: Leibniz Research Institute for Environmental Medicine (IUF) 120-hour Neural Progenitor Cell Migration Assay for Radial Glia Migration (NPC2a) (AID 2284298)
Outline: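 Human fetal-cortex neural progenitor spheres (0.3 mm) plated on poly-D-lysine/laminin in N2 differentiation medium, exposed 120 h at 37C with half-medium renewal at day 3. Radial glia migration distance (um) measured from Hoechst-stained nuclei images; DMSO baseline.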

[10] = IUF_NPC2a_radial_glia_migration_72hr: Leibniz Research Institute for Environmental Medicine (IUF) 72-hour Neural Progenitor Cell Migration Assay for Radial Glia Migration (NPC2a) (AID 2284299)
Outline: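 Human fetal neural progenitor spheres (0.3 mm) plated on poly-D-lysine/laminin in N2 differentiation medium and exposed from day 0 at 7 concentrations; radial glia migration distance from sphere edge measured at 72 h on brightfield images, mean of four directions, vs DMSO.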

[11] = IUF_NPC2b_neuronal_migration_120hr: Leibniz Research Institute for Environmental Medicine (IUF) 120-hour Neural Progenitor Cell Migration Assay for Neuron Migration (NPC2b) (AID 2284300)
Outline: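 0.3 mm hNPC spheres on poly-D-lysine/laminin in N2 differentiation medium exposed 120 h, half-medium refresh day 3; 7 concentrations, DMSO max 0.1%. Neuron (TUBB3) distance from sphere core by ICC imaging, normalised to radial glia migration.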

[12] = IUF_NPC3_neuronal_differentiation_120hr: Leibniz Research Institute for Environmental Medicine (IUF) 120-hour Neuronal Differentiation Assay (NPC3) (AID 2284301)
Outline: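 Primary human fetal neural progenitor spheres (GW 16-19, 0.3 mm) plated on poly-D-lysine/laminin in N2 medium, exposed from day 0 for 120 h with half-medium refresh at day 3. TUBB3+ cells as percent of Hoechst nuclei in migration area; DMSO baseline.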

[13] = IUF_NPC4_neurite_area_120hr: Leibniz Research Institute for Environmental Medicine (IUF) 120-hour Neuronal Morphology Assay for Neurite Area (NPC4) (AID 2284305; active means hit-call score of the fitted dose curve at least 0.9, where 1 is the maximum)
Outline: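 Human fetal cortex-derived neural progenitor spheres (0.3 mm, GW 16-19) plated on poly-D-lysine/laminin in N2 differentiation medium and exposed from day 0 for 120 h across 7 concentrations plus solvent control. Neurite area is mean pixel area per TUBB3-positive neuron via skeletonization, analysed relative to DMSO.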

[14] = IUF_NPC2-5_cytotoxicity_72hr: Cytotoxicity Assessment at 72 hours in the Leibniz Research Institute for Environmental Medicine (IUF) Neural Progenitor Cell Migration and Differentiation Assay for Cytotoxicity (NPC2-5) (AID 2284306; active means hit-call score of the fitted dose curve at least 0.9, where 1 is the maximum;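 further: LDH release into supernatant measured by resorufin fluorescence marking membrane damage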)
Outline: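 Human fetal (GW 16-19) neural progenitor spheres, 0.3 mm, plated on poly-D-lysine/laminin in N2 differentiation medium and exposed from day 0 to 7 concentrations plus solvent control (DMSO ≤0.1%). LDH-dependent resazurin-to-resorufin fluorescence in supernatant at 72 h.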

[15] = IUF_NPC2-5_cell_number_120hr: Cell Number Assessment at 120 hours in the Leibniz Research Institute for Environmental Medicine (IUF) Neural Progenitor Cell Migration and Differentiation Assay (NPC2-5) (AID 2284308);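 further: count of Hoechst-stained nuclei in migration zone around plated human neural progenitor spheres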
Outline: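 Human fetal neural progenitor spheres (0.3 mm) plated on poly-D-lysine/laminin in N2 differentiation medium, exposed five days across 7 concentrations with half-medium refresh at day 3. Hoechst-positive nuclei counted in migration area at 120 h, relative to DMSO.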

[16] = IUF_NPC2-5_viability_120hr: Viability Assessment at 120 hours in the Leibniz Research Institute for Environmental Medicine (IUF) Neural Progenitor Cell Migration and Differentiation Assay (NPC2-5) (AID 2284312)
Outline: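 Human fetal (GW 16-19) neural progenitor spheres of 0.3 mm were plated on poly-D-lysine/laminin in N2 differentiation medium and exposed from day 0 for 120 h, with half-medium refresh at day 3. Viability was read as alamar blue resazurin-to-resorufin fluorescence against DMSO.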

[17] = IUF_NPC1_cytotoxicity_72hr: Cytotoxicity Assessment at 72 hours in the Leibniz Research Institute for Environmental Medicine (IUF) Neural Progenitor Cell Proliferation Assay (NPC1) (AID 2284332; active means hit-call score of the fitted dose curve at least 0.9, where 1 is the maximum;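 further: rising LDH signal means more cytotoxicity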)
Outline: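 Human fetal neural progenitor spheres (0.3 mm) in EGF/FGF proliferation medium, 37C, exposed 72 h without renewal. LDH release in supernatant read by resorufin fluorescence; gain of signal scored relative to dynamic range.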

Question: Which outcome [1] does the source give for `CN(C)CCCn1cc(C2=C(c3c[nH]c4ccccc34)C(=O)NC2=O)c2ccccc21` here?
Answer: inactive

Question: And the outcome [2]?
Answer: inactive

Question: What about the outcome [3] of the same compound?
Answer: inactive

Question: What about the outcome [4] of the same compound?
Answer: inactive

Question: What about the outcome [5] of the same compound?
Answer: inactive

Question: What about the outcome [6] of the same compound?
Answer: inactive

Question: What about the outcome [7] of the same compound?
Answer: inactive

Question: And the AC50 [8]?
Answer: 18.6 µM (active)

Question: And the AC50 [9]?
Answer: 5.37 µM (active)

Question: And the AC50 [10]?
Answer: 11.3 µM (active)

Question: And the AC50 [11]?
Answer: 16.3 µM (active)

Question: And the AC50 [12]?
Answer: 16.2 µM (active)

Question: And the AC50 [13]?
Answer: 7.2 µM (active)

Question: And the AC50 [14]?
Answer: 13.9 µM (active)

Question: What about the AC50 [15] of the same compound?
Answer: 2.31 µM (active)

Question: What about the AC50 [16] of the same compound?
Answer: 6.01 µM (active)

Question: And the outcome [17]?
Answer: inactive
